Unmarked numbers belong to inactive results. Results filed as inconclusive are left out. The source made the active and inactive calls. Unless noted, calls follow the shape of the dose curve; as a rule, active = well fitted curve in either direction with a large enough effect (not every such curve was filed as active); inconclusive = small, poorly fitted or top-dose-only effect, or another doubt; inactive = flat fitted curve, though single readings scatter.
Experiments:
[1] = biological target: Lysosomal acid glucosylceramidase (Homo sapiens) (UniProt P04062); experiment: Glucocerebrosidase-p2 (AID 348; in the data active = potency below about 10 µM; also: potency is read from the fitted curve at half-maximal effect); settings: purified GBA, blue fluorogenic substrate, 40 min
Chain of Lysosomal acid glucosylceramidase (Homo sapiens) (P04062 whole entry, looked up): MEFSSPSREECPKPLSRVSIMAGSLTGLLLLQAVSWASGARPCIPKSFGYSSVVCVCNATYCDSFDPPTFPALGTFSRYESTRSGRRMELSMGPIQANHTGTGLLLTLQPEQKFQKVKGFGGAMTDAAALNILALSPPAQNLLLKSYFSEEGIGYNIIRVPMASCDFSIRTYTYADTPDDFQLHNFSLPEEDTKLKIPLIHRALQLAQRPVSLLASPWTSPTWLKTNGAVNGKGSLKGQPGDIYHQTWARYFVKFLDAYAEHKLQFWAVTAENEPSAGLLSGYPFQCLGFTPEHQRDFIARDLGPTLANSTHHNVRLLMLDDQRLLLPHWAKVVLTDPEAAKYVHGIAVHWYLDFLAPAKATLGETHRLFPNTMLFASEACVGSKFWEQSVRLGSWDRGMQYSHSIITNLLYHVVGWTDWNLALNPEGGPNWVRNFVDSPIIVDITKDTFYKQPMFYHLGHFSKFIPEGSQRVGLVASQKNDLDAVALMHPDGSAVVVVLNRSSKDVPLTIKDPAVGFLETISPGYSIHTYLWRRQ
Procedure, shortened: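 Normal human glucocerebrosidase (0.2 nM) with blue fluorogenic substrate (80 uM final) in citrate/phosphate pH 5.9 with 10mM sodium taurocholate, 0.01% tween-20; 40 min RT, NaOH/glycine stop; fluorescence Ex 365/Em 440; AC50 from a titration from 0.6 nM upwards.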

[2] = AP1 Signaling Pathway (AID 357); settings: ME-180 AP-1-bla reporter, EGF-induced, beta-lactamase ratio, 5 h; at 7.69 µM (top of the series) unless noted;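 also: ME-180 reporter cells stimulated with EGF at its EC50 level; % is scaled to controls: 0 for no effect and ±100 for the full control effect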
Procedure, shortened: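 First, ME-180 AP-1-bla cells were cultured overnight at 37 °C in low-serum Opti-MEM. Next, titrated compounds with EC50 EGF were incubated 5 hours. Finally, CCF4 was added for 2.5 hours and the 460/530 nm ratio recorded.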

[3] = Stat Signaling Pathway (AID 446); settings: ME-180 SIE beta-lactamase reporter, IL-6 stimulated, 5 h; at 7.69 µM (top of the series) unless noted;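 also: ME-180 cervical cancer cells given 40 pM IL-6 alongside compound; SIE-controlled beta-lactamase reporter measured as 460/530 nm FRET emission ratio; % is scaled to controls: 0 for no effect and ±100 for the full control effect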
Procedure, shortened: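 FRET read-out (405 nm excitation, 460/530 nm emission) of a beta-lactamase reporter under a STAT-inducible element in ME-180 cervical carcinoma cells. Cells with compound receive 40 pM IL-6 for 5 h. Values are normalised to AC90 stimulation and AC90 JAK-inhibitor controls.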

[4] = biological target: Glucocorticoid receptor (Homo sapiens) (UniProt P04150); experiment: GR-EFC Redistribution (AID 451; calls by dose curve; also: potency is read from the fitted curve at half-maximal effect); settings: CHO-K1 GR-EFC translocation, beta-gal luminescence, 2 h
Chain of Glucocorticoid receptor (Homo sapiens) (P04150 whole entry, looked up, the tested form may be a part): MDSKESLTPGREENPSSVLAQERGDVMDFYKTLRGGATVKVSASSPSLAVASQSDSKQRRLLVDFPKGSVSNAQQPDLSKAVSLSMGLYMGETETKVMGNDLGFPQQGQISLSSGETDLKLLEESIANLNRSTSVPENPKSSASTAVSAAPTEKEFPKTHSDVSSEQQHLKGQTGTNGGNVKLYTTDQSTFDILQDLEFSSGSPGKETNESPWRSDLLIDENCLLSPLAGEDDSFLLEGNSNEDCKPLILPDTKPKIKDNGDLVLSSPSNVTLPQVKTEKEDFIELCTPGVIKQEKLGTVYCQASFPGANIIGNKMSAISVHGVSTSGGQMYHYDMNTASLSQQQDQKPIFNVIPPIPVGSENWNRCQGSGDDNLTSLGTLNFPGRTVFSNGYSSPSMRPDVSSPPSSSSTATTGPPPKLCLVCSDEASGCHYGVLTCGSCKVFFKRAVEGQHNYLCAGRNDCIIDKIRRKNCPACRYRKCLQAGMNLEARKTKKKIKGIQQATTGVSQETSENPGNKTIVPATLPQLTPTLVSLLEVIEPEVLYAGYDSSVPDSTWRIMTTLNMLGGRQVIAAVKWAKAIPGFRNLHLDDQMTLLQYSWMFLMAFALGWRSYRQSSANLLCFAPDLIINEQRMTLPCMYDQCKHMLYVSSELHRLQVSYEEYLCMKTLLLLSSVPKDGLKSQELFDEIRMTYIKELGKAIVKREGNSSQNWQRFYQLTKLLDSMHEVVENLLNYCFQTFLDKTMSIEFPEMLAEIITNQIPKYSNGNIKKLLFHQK
Procedure, shortened: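 CHO-K1 cells expressing nuclear EA and GR-ED fragments of b-gal; compounds titrated up to 46 uM final, 2 h at 37 C. GR nuclear translocation read as complemented b-gal luminescence after 1 h RT detection.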

[5] = biological target: Mitogen-activated protein kinase 10 (Mus musculus) (UniProt Q61831); experiment: JNK3 AlphaScreen Assay (AID 530); settings: JNK3 lysate, c-Jun phosphorylation; series mostly up to 57.1 µM;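 also: kinase came from lysate of stimulated human HepG2 cells; signal reports phosphorylation of biotinylated GST-cJun 1-79 at Ser73 with 10 µM ATP; % is scaled to controls: 0 for no effect and ±100 for the full control effect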
Procedure, shortened: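 Activity was read by AlphaScreen after JNK3-containing HepG2 lysate (cytokine pre-activated) phosphorylated biotinylated GST-cJun with 10 uM ATP at room temperature. Phospho-Ser73 cJun antibody with Protein-A acceptor beads provided detection.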

[6] = qHTS Assay for Identification of Small Molecule Agonists for Hypoxia Response Element Signaling Pathway (AID 914; active = well fitted activation curve with a large enough effect in the signal ratio, with a control signal flat, not every such curve was filed as active; the % refers to the signal ratio; also: potency is read from the fitted curve at half-maximal effect; as to activation: % of control where 0% means no effect); settings: ME-180 (cervical carcinoma) HRE-bla reporter, beta-lactamase ratio, CoCl2, 17 h; activation: hits give high values
Procedure, shortened: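 HRE-bla ME-180 assay for agonist-like enhancement of an EC50 CoCl2 stimulus: 17 h at 37 degrees Celsius, CCF4 for 2.5 h, ratiometric 460/530 nm signal converted to %Activity and fitted to AC50.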

[7] = Primary qHTS for small molecule stabilizers of the endoplasmic reticulum resident proteome: Secreted ER Calcium Modulated Protein (SERCaMP) assay (AID 1508630; active = well fitted curve in the direction sought with a large enough effect; an effect the other way counts as inactive or inconclusive; also: % is scaled to controls: 0 for no effect and ±100 for the full control effect); settings: SH-SY5Y GLuc-SERCaMP (Gaussia luciferase released on ER calcium loss) secretion, thapsigargin, luminescence; series mostly up to 38.4 µM
Procedure, shortened: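 The SH-SY5Y reporter protocol was run at 3 concentrations up to 38.3 uM (primary) or 11 concentrations (follow-up): 16 h compound, 100 nM thapsigargin for 4 h, then extracellular luciferase luminescence.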

[8] = NFAT Signaling Pathway (AID 444); settings: Jurkat NFAT-bla M1, carbachol, beta-lactamase ratio, 5 h; at 7.69 µM (top of the series) unless noted
Procedure, shortened: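 Jurkat cells with NFAT-driven β-lactamase reporter and co-expressed M1 receptor, stimulated with carbachol (final 1 uM, ~EC50), compound titration, 5 h at 37 °C. CCF4 loaded 1 h at RT; 460/530 nm ratio gave %activity and AC50.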

[9] = biological target: Glucocorticoid receptor (Homo sapiens) (UniProt P04150); experiment: GR-GFP Redistribution (AID 450;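 active = compounds whose dose series gives a full or clear partial fitted curve of increased nuclear translocation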; also: potency is read from the fitted curve at half-maximal effect); settings: U2OS GR-GFP nuclear translocation, laser cytometry, 2 h
[10] = biological target: 3',5'-cyclic-AMP phosphodiesterase 4B (Homo sapiens) (UniProt Q07343); experiment: qHTS Assay for Inhibitors of PDE-IV (AID 607; active = well fitted activation curve with a large enough effect in the main read-out, with a control signal flat, not every such curve was filed as active; also: % of control where 0% means no effect); settings: HEK293 ACTOne CNG channel cells, membrane potential fluorescence; series mostly up to 22.9 µM
Chain of 3',5'-cyclic-AMP phosphodiesterase 4B (Homo sapiens) (Q07343 whole entry, looked up): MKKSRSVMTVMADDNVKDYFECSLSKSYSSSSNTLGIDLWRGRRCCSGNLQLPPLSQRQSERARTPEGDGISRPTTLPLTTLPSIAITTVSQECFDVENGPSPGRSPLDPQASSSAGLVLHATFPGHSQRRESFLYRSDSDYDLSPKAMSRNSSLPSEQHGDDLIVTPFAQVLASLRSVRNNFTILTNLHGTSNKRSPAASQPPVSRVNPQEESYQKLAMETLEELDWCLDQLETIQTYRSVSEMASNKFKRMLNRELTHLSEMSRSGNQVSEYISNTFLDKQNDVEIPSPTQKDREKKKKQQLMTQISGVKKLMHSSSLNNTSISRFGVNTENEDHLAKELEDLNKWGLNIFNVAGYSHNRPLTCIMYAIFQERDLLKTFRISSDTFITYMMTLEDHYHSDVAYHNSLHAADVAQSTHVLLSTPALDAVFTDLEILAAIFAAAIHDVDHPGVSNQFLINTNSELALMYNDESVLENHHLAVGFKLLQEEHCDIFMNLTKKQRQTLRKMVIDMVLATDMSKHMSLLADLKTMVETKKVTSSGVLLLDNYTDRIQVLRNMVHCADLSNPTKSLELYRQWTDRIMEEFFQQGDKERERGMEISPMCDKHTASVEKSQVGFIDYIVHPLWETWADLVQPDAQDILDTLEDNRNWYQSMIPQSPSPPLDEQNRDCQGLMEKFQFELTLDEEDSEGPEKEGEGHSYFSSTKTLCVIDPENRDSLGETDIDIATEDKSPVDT
Procedure, shortened: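 Cell-based read-out of cAMP via a modified cyclic nucleotide-gated channel and membrane potential dye (535/590 nm) in HEK293 cells expressing PDE4 endogenously. Compounds tested up to 22.9 uM final; 100 uM RO 20-1724 reference.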

[11] = biological target: Cytochrome P450 1A2 (Homo sapiens) (UniProt P05177); experiment: p450-cyp1a2 (AID 410; calls by dose curve; also: potency is read from the fitted curve at half-maximal effect;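 as to activity change, negative = inhibition: -100% = full effect of reference inhibitor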); settings: recombinant CYP1A2, luciferin-ME demethylation, luminescence; series mostly up to 57 µM
Chain of Cytochrome P450 1A2 (Homo sapiens) (P05177 whole entry, looked up): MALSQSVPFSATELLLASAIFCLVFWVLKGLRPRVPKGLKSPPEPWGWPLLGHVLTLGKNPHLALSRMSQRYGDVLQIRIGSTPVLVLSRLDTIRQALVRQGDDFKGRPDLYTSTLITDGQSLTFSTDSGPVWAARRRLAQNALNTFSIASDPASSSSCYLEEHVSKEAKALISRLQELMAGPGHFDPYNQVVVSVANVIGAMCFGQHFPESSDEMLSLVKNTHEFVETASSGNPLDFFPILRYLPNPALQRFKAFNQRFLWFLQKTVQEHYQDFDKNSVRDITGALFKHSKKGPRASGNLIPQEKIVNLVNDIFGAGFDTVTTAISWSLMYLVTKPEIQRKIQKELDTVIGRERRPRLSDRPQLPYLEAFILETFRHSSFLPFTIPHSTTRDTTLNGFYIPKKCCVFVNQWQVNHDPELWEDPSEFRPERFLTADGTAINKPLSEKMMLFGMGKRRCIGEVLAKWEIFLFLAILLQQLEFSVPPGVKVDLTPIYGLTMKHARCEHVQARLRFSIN
Procedure, shortened: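 Luminescent demethylation readout: Luciferin-ME (100uM, equal to Km) turned over by 20nM CYP1A2 for 60 min at room temperature after NADPH regeneration addition, following 10 min compound preincubation. Normalization used 57 uM furafylline as full inhibition.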

[12] = biological target: Guanine nucleotide-binding protein G(i) subunit alpha-1 (Homo sapiens) (UniProt P63096); experiment: qHTS Assay for Inhibitors of RGS12 GoLoco Motif Activity (Green Fluorophore) (AID 879; active = well fitted curve in the direction sought with a large enough effect; an effect the other way counts as inactive or inconclusive;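 also: 0% = labeled peptide with Gαi1 and full inhibition = labeled peptide alone without protein; negative values mean loss of peptide binding seen as reduced polarization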); settings: Galphai1/FITC-RGS12 GoLoco peptide, fluorescence polarization; series mostly up to 57.1 µM
Chain of Guanine nucleotide-binding protein G(i) subunit alpha-1 (Homo sapiens) (P63096 whole entry, looked up): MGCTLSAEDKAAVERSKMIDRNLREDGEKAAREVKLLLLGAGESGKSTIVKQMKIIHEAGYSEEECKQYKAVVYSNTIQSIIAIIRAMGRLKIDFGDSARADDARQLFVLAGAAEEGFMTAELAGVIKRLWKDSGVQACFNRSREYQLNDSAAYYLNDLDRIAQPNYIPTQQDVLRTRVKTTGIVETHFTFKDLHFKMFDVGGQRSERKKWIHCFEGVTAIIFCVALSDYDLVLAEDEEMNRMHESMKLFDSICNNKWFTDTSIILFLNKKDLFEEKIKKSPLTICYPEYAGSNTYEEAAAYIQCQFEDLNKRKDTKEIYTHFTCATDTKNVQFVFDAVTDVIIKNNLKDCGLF
Procedure, shortened: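 A drop in FITC polarization marked displacement of the FITC-tagged RGS12 GoLoco peptide (10 nM) from Gαi1 (50 nM). Compounds were incubated 10 min at room temperature in Tris pH 7.5 buffer containing 150 mM NaCl, 0.1 mM GDP and 0.05% NP40; unlabeled peptide titration served as control.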

[13] = biological target: Cytochrome P450 3A4 (Homo sapiens) (UniProt P08684); experiment: qHTS Assay for Activators of Cytochrome P450 3A4 (AID 885; active = well fitted curve in the direction sought with a large enough effect; an effect the other way counts as inactive or inconclusive; also: nearly all actives have a fitted effect of over 65% in size); settings: recombinant CYP3A4, Luciferin-PPXE luminescence, 60 min; series mostly up to 57.1 µM
Chain of Cytochrome P450 3A4 (Homo sapiens) (P08684 whole entry, looked up): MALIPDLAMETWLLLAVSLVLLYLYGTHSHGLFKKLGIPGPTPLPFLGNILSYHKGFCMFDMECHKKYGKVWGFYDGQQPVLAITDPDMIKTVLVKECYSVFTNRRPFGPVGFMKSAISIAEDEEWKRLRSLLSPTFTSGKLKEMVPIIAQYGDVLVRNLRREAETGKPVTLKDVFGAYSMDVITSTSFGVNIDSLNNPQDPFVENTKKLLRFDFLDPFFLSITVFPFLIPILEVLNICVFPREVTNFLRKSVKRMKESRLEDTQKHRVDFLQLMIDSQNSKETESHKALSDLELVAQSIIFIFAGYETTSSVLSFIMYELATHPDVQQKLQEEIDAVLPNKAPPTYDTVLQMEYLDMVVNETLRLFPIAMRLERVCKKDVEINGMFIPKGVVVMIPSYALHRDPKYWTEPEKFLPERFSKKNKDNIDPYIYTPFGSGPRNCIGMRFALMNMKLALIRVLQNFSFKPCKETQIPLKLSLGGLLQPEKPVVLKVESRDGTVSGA
Procedure, shortened: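 Luminescent readout of luciferin formed from 25 uM Luciferin-PPXE (KM level) by 20 nM CYP3A4 in 200 mM KPO4, with 60 min NADPH-driven reaction at room temperature after 10 min compound exposure. Ketoconazole (57 uM) defined 100% inhibition.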

[14] = biological target: Muscarinic acetylcholine receptor M1 (Rattus norvegicus) (UniProt P08482); experiment: qHTS Assay for Antagonists of Acetylcholine Muscarinic M1 Receptor: Measurement of IP-One Response (AID 944; active = well fitted curve in the direction sought with a large enough effect; an effect the other way counts as inactive or inconclusive; also: nearly all actives have a fitted effect of over 75% in size); settings: CHO-M1 cells, IP-One HTRF, antagonist mode; series mostly up to 46.1 µM
Chain of Muscarinic acetylcholine receptor M1 (Rattus norvegicus) (P08482 whole entry, looked up): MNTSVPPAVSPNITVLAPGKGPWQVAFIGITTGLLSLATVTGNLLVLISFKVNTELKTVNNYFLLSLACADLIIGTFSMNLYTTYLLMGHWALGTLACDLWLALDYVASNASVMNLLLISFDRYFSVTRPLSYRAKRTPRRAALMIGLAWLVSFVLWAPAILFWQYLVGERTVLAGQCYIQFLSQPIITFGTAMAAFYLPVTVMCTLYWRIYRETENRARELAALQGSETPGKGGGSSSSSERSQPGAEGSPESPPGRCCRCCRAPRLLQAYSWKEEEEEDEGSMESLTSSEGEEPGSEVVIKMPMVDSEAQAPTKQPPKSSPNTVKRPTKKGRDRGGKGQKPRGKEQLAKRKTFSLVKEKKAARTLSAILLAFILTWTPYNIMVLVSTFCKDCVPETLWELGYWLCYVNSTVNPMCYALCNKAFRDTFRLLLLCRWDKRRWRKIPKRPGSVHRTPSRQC
Procedure, shortened: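 IP1 accumulation measured via TR-FRET between d2-IP1 and Eu-cryptate anti-IP1 antibody after carbachol (200 nM, EC80) stimulation for 30 min; rat M1-transfected CHO cells received compound 10 min before agonist.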

[15] = biological target: Pyruvate kinase (Leishmania mexicana) (UniProt Q27686); experiment: qHTS Validation Assay for Inhibitors of Leishmania Mexicana Pyruvate Kinase (AID 945; active = well fitted curve in the direction sought with a large enough effect; an effect the other way counts as inactive or inconclusive;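 also: 0% = DMSO only neutral control wells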); settings: purified L. mexicana pyruvate kinase, enzyme activity, E451W mutant enzyme; series mostly up to 57.5 µM
Procedure, shortened: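 Eight-point qHTS titrations; enzyme 0.2 nM LmPYK (E451W mutant); substrates 0.5 mM PEP, 0.1 mM ADP; 7 mM MgCl2; 1 h room temperature; PKLight luminescence normalized to neutral control.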

[16] = biological target: Pyruvate kinase PKM (Homo sapiens) (UniProt P14618); experiment: qHTS Assay for Activators of Human Muscle Pyruvate Kinase (AID 954; active = well fitted curve in the direction sought with a large enough effect, not every such curve was filed as active;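 also: 0% = uninhibited enzyme and -100% = no enzyme or full thiadiazolimine inhibition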); settings: purified human muscle pyruvate kinase, luciferase-coupled luminescence, 1 h; series mostly up to 57.5 µM
Chain of Pyruvate kinase PKM (Homo sapiens) (P14618 whole entry, looked up): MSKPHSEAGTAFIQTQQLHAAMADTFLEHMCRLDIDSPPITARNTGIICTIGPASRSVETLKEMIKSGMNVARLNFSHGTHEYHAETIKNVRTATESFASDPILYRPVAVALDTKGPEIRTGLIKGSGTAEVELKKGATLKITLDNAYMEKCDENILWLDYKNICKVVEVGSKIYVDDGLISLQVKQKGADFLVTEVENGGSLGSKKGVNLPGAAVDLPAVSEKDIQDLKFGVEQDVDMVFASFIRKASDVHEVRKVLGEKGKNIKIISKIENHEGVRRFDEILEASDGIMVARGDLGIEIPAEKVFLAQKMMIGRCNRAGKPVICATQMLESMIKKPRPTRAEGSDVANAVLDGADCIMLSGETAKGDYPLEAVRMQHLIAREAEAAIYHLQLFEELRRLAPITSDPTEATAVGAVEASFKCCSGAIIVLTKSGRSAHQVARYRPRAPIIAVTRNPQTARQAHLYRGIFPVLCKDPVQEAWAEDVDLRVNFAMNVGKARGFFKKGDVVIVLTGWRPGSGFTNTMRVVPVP
Procedure, shortened: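 ATP production by PKM2 detected via luciferase luminescence after 1 h room-temperature reaction (0.1 nM enzyme, PEP at Km 0.5 mM, ADP 0.1 mM, pH 7.2 imidazole buffer). Inhibition scaled to no-enzyme control; activation referenced to 0.3 nM enzyme wells.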

[17] = biological target: DNA dC->dU-editing enzyme APOBEC-3G (Homo sapiens) (UniProt Q9HC16); experiment: qHTS for inhibitors of Vif-A3G interactions: Validation (AID 588379; active = well fitted curve in the direction sought with a large enough effect; an effect the other way counts as inactive or inconclusive; also: 0% is about no effect); settings: Vif-A3G protein interaction assay; series mostly up to 46.1 µM
Chain of DNA dC->dU-editing enzyme APOBEC-3G (Homo sapiens) (Q9HC16 whole entry, looked up): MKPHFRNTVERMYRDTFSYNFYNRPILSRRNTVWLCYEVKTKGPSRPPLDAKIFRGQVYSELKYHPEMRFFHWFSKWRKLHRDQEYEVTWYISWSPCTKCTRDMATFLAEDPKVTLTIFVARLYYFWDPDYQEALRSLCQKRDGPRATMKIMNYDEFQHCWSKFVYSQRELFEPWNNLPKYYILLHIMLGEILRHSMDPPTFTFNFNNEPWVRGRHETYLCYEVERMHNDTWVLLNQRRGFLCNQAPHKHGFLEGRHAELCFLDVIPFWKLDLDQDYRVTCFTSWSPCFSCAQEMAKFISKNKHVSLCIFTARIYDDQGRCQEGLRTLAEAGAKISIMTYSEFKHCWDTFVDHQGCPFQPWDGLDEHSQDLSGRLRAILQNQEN
Procedure, shortened: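 Yellow fluorescence (Ex 488, Em 500-530) of Vif-coexpressing HeLa A3G-eYFP cells, scanned by Acumen cytometer, reports blocked A3G degradation. Cells plated at 700/well overnight at 37 deg C before compound addition, then a further overnight compound incubation at 37 deg C.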

[18] = biological target: Cytochrome P450 3A4 (Homo sapiens) (UniProt P08684); experiment: qHTS Assay for Inhibitors and Substrates of Cytochrome P450 3A4 (AID 884; active = well fitted curve in the direction sought with a large enough effect; an effect the other way counts as inactive or inconclusive; also: potency is read from the fitted curve at half-maximal effect; nearly all actives have a fitted effect of over 50% in size); settings: recombinant CYP3A4, Luciferin-PPXE luminescence; series mostly up to 57.1 µM
Procedure, shortened: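 Luminescent readout of luciferin produced by CYP3A4 (20 nM) dealkylation of Luciferin-PPXE, 25 uM (its KM). NADPH-driven reaction ran 60 min at RT after 10 min compound preincubation; data scaled to 57 uM ketoconazole as 100% inhibition.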

[19] = biological target: Ubiquitin carboxyl-terminal hydrolase 1 (Homo sapiens) (UniProt O94782); experiment: Inhibitors of USP1/UAF1: Pilot qHTS (AID 504865; active = well fitted curve in the direction sought with a large enough effect; an effect the other way counts as inactive or inconclusive;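 also: rhodamine fluorescence freed from ubiquitin-rhodamine substrate followed over time; top concentration of the series differs between compounds; % is scaled to controls: 0 for no effect and ±100 for the full control effect; nearly all actives have a fitted effect of over 35% in size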); settings: purified USP1/UAF1, Ub-rhodamine cleavage fluorescence; series mostly up to 54.9 µM
Procedure, shortened: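 USP1/UAF1 complex (1nM) preincubated with compound 15 min at room temperature, then Ub-Rho substrate (150nM final) added. Fluorescence read kinetically at 480/540 nm, 6 reads every 60 seconds. Buffer: 50mM HEPES pH 7.8, 0.5mM EDTA, 0.1 mg/ml BSA, 1mM TCEP, 0.01% Tween-20.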

`Cc1noc(C)c1C(=O)N1CCC2(CC1)CCN(C(c1ccccc1)c1ccccc1)CC2` showed a Potency [1] of over 11.4 µM, an activity change, negative = inhibition [2] of -6.81% and an activity, negative = inhibition [3] of 10.1%. For the same compound, the Potency [4] was over 46 µM, the Potency [5] was “inactive” and the activation [6] was -2.4%. For the same compound, the outcome [7] was “inactive”.
Work on `COc1ccc(Oc2ncc3nc(-c4cccs4)c(=O)n(Cc4cccs4)c3n2)cc1` yielded a Potency [1] of over 11.4 µM, an activity change, negative = inhibition [8] of -3.5% and a Potency [9] of over 9.22 µM. The Potency [4] was over 46 µM, the Potency [5] was “inactive” and the Potency [10] was “inactive”. For the same compound, the Potency [6] was 3.16 µM (active) and the outcome [7] was “inactive”.
For `COc1cccc(Cn2c(=O)c(C)nc3cnc(N4CCOCC4)nc32)c1`, the Potency [1] was over 11.4 µM, the activity change, negative = inhibition [8] was 2.68% and the activity, negative = inhibition [3] was -1.29%. The Potency [9] was over 9.22 µM, the Potency [4] was over 46 µM and the Potency [5] was “inactive”. The outcome [7] was “inactive”.
With `Oc1cc2c(c(Cl)c1O)CCNC[C@H]2c1ccccc1` the activity change, negative = inhibition [2] was -21% [at 38 µM], the Potency [11] was “inactive” and the activity change, negative = inhibition [8] was -20.4% [at 38 µM]. The Potency [9] was over 46 µM, the Potency [4] was over 46 µM and the Potency [5] was “inactive”. The Potency [10] was “inactive”, the Potency [12] was “inactive” and the Potency [13] was “inactive”. For the same compound, the Potency [14] was “inactive”, the outcome [15] was “inactive” and the outcome [16] was “inactive”. The outcome [17] was “inactive” and the outcome [7] was “inactive”.
In the case of `Fc1ccc(Nc2nc(-c3ccoc3)nc3ccccc23)cc1`, the activity change, negative = inhibition [2] is reported as 11.4%, the Potency [11] is reported as 0.316 µM (active) and the activity change, negative = inhibition [8] is reported as -21.4%. It also gave an activity, negative = inhibition [3] of 4.98%, a Potency [9] of over 46 µM and a Potency [4] of over 46 µM. For the same compound, the Potency [5] was “inactive”, the Potency [18] was 3.98 µM (active) and the Potency [19] was “inactive”. For the same compound, the outcome [7] was “inactive”.
`N#Cc1ccc(CN2CCCC3(CCN(C(=O)c4cnccn4)CC3)C2)cc1` gave a Potency [1] of over 11.4 µM, an activity, negative = inhibition [3] of -1.62% and a Potency [4] of over 46 µM. For the same compound, the Potency [5] was “inactive”, the Potency [10] was “inactive” and the activation [6] was -10.7%. The outcome [7] was “inactive”.
With `O=c1cnc2cnc(Nc3ccccc3)nc2n1C[C@H]1CCCO1` the Potency [1] was over 11.4 µM, the Potency [11] was 0.794 µM (active) and the Potency [9] was over 9.22 µM. The Potency [4] was over 46 µM, the Potency [10] was “inactive” and the Potency [13] was “inactive”. For the same compound, the outcome [7] was “inactive”.
In the case of `O=c1c(-c2ccc(Cl)cc2)nc2cnc(N3CCNCC3)nc2n1Cc1ccc(F)cc1`, the Potency [1] is reported as over 11.4 µM, the Potency [11] is reported as 15.8 µM (active) and the Potency [9] is reported as over 9.22 µM. For the same compound, the Potency [4] was over 46 µM, the Potency [13] was “inactive” and the outcome [7] was “inactive”.
For `COc1ccc(NC(=O)N2CCCC3(CCN(C(=O)c4cccc(F)c4)CC3)C2)cc1`, the activity change, negative = inhibition [2] was -26.5%, the Potency [11] was “inactive” and the activity change, negative = inhibition [8] was -25.3%. The activity, negative = inhibition [3] was -10.9%, the Potency [4] was 29.5 µM (active) and the Potency [5] was “inactive”. For the same compound, the Potency [10] was “inactive”, the Potency [13] was “inactive” and the outcome [7] was “inactive”.

Source: PubChem BioAssay (NCATS)
